Wnt bcat act = activators of Wnt/beta-catenin signaling; Wnt/beta-catenin reporter cell assay, activator, plate reader; activation, % at 9.35 µM; 300,000 tested, 1.2% active; AID 743398; in the data active means activation above about 30%, passing the limit was not always enough; inconclusive means no clear call, values can overlap the other calls;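 further: 0% = neutral control wells and 100% = positive control wells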
miR122 inh = inhibitors of miR-122 in Huh7 cells | Huh7 miR-122 Renilla luciferase sensor, 48 h; neutral wells = 0, positive control = 100 | activation (reporter increase), % at 12.5 µM | 340,000 tested, 0.3% active;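 active means mean replicate activation score at least 90 and every replicate individually at or above 90; inconclusive means only one of the two criteria met; inactive means neither criterion met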;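 further: higher luciferase means less miR-122 activity so hits act as miR-122 inhibitors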
esBAF inh = SWI/SNF esBAF complex inhibition; 350,000 tested, 2% active; mouse ES cells, Bmi1-luciferase knock-in reporter, 24 h; 100% = twice the neutral-well signal; reporter increase, % at 12.5 µM; in the data active means activation above about 40%; inconclusive means no clear call, values can overlap the other calls;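 further: 0% = median of the plate's neutral control wells and 100% = double that signal; a rise in the Bmi1 reporter signal indicates esBAF inhibition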
Env fusion inh = blocks HIV Env-driven cell-cell fusion; HeLa-JRFL Env/CEM21 cell fusion, luciferase; inhibition, % at 12.3 µM; 360,000 tested, 1.1% active; AID 651610;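 active means mean replicate inhibition score of at least 50 and every replicate individually at or above 50; inconclusive means only one of the two criteria met; inactive means mean below 50 and not all replicates reaching 50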;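 further: 0% = plate neutral controls and 100% = maraviroc near 300 nM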
MITF TRPM1 HTS = increases MITF-driven TRPM1 promoter luciferase signal; 300,000 tested, 0.75% active; SK-MEL-5 TRPM1-promoter luciferase, 24 h; % of positive control, neutral wells = 0; activation, % at 12.5 µM;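 active means mean activation of at least 80% with every replicate also reaching 80%; inconclusive means mean reaches 80% but some replicate falls short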;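 further: 0% = neutral control wells and 100% = parthenolide positive control wells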
Starred values were filed as active, the others as inactive; ? = inconclusive; . = no result shown; [ ] = dose if it differs, or a comment. Rows were chosen to be rich in hits. Some 3.4% of all compounds tested hit in one or more screens of this group.

SMILES	Wnt bcat act	miR122 inh	esBAF inh	Env fusion inh	MITF TRPM1 HTS
CCOC(=O)/C=C1/N(C)c2ccccc2C1(C)C	41.2*	-16.3	-0.4	14.7	16.2
Cc1ccccc1NC(=O)NCCc1nc2ccccc2[nH]1	.	-2.1	2.2	.	1.3
CC(=O)Nc1c(-c2ccc3ccccc3c2)nc2ccccn12	23.4	0.2	56.9*	-76.2	82.3*
Nc1cc(Nc2ccc(Br)cc2)nc(N)n1	38.7*	.	.	-4.7	?
O=C(COc1ccccc1)Nc1nnc(C23CC4CC(CC(C4)C2)C3)s1	23.5	-3.9	47.9*	-39.5	.
COc1ccc2c3c(n(C)c2c1)[C@H](CO)N(C(=O)Nc1ccc(F)cc1)CC31CCN(Cc2cccc(F)c2)CC1	.	.	.	47.2[16.7 µM]	.
Cc1ccc(-c2nc(CSCC(=O)N3CCN(c4ccccn4)CC3)c(C)o2)cc1	-6.3	-4.8	6.4	57.1*	.
COc1ccc(Cl)cc1S(=O)(=O)Nc1ccncc1	-0.2	3.1	.	-0.6	-0.7
CCN(CC)c1ccc(C2=NNC(=O)CC2C)cc1[N+](=O)[O-] (centres undefined)	-17.7	-5.1	8.5	87.5*	-30.1
C[C@H](CO)N1C[C@H](C)[C@H](CN(C)Cc2ccc(C(=O)O)cc2)Oc2ccc(NC(=O)CCC(F)(F)F)cc2CC1=O	.	-2.3[16.7 µM]	5.4	.	.
N#C[C@H]1[C@@H](c2ccccc2)[C@@H](CO)N1S(=O)(=O)c1ccc(-c2ccccc2)cc1	.	.	0.8	-5.8[16.7 µM]	.
COc1ccc(/C(N)=N/OC(=O)c2ccc(Br)o2)cc1	-0.5	5.4	57.7*	-75.0	60.7
COc1ccc(S(=O)(=O)Nc2ccc3c(c2)CC(=O)N([C@@H](C)CO)C[C@H](C)[C@H](CN(C)S(=O)(=O)c2ccccc2)O3)cc1	.	-5.1[16.7 µM]	0.6	66.0*[16.7 µM]	.
C[C@@H]1CN([C@H](C)CO)C(=O)c2cccc(NS(=O)(=O)c3cn(C)cn3)c2O[C@H]1CN(C)C(=O)Nc1ccc(C(F)(F)F)cc1	.	2.4[16.7 µM]	5.1	.	.
COCCN1C(=O)c2ccc(C(=O)Nc3nccs3)cc2C1=O	1.0	-1.2	-6.2	-0.9	-3.8
C[C@H](CO)N1C[C@H](C)[C@@H](CN(C)C)OCCCC[C@H](C)Oc2ccc(NS(C)(=O)=O)cc2C1=O	.	2.3[16.7 µM]	-2.8	-5.7[16.7 µM]	.
COc1ccc(Cl)cc1S(=O)(=O)NCc1cccnc1	.	120.0*	-1.9	-9.7	3.8
CCCS(=O)(=O)N1CCCC(c2nc(-c3ccc(OC)cc3)no2)C1 (centres undefined)	-0.9	.	-1.5	.	14.3
Cc1ccc(S(=O)(=O)N(C)C)cc1NC(=O)C(C)N(C)CCOc1ccc(Cl)cc1 (centres undefined)	-1.6	.	0.0	69.2*	-0.5
Cc1c(Cl)cccc1NC(=O)N1CCCN(c2nc(-c3ccccc3)ns2)CC1	-3.5	-10.7	1.3	55.1*	-16.6
C[C@H]1CN([C@@H](C)CO)C(=O)c2c(c3ccccc3n2C)-c2ccccc2CO[C@H]1CN(C)C(=O)C1CC1	.	.	-1.7	61.2*[16.7 µM]	.
COc1cc(/C=C2\CCC/C(=C\c3ccc(O)c(OC)c3)C2=O)ccc1O	2.2	.	9.1	-9.8	-11.0
COc1ccc(-c2cn[nH]c2-c2ccc(OCc3ccc([N+](=O)[O-])cc3)cc2O)cc1	.	.	.	73.0*	22.4
CC(C)C#Cc1ccc2c(c1)O[C@@H](CN(C)C(=O)C1CCCCC1)[C@H](C)CN([C@@H](C)CO)S2(=O)=O	.	18.7[16.7 µM]	4.5	35.8[16.7 µM]	.
C[C@H](CO)N1C[C@H](C)[C@@H](CN(C)C(=O)N[C@H](C)c2ccccc2)OCc2ccccc2-c2c(n(C)c3ccccc23)C1=O	.	.	-1.6	22.7[16.7 µM]	.
SMILES	Wnt bcat act	miR122 inh	esBAF inh	Env fusion inh	MITF TRPM1 HTS
O=S(=O)(NCCC1=CCCCC1)c1c(Cl)cccc1Cl	3.7	111.2*	-2.3	10.5	-4.1
CO[C@H]1CN(C)C(=O)c2cc(NC(=O)c3ccccc3)ccc2OC[C@@H](C)N(C(=O)C2CC2)C[C@H]1C	.	-0.1[16.7 µM]	-3.3	-10.0[16.7 µM]	.
COc1ccc(OC)c(S(=O)(=O)Nc2cc3c4c(c2)CCN4C(=O)CC3)c1	-0.8	142.8*	-5.0	15.5	-2.7
CCCOc1ccc(C(F)(F)F)cc1NC(=O)CCc1c(C)noc1C	-4.0	-9.2	-10.0	98.5*	1.3
Cc1nc(SCc2nc3ccc(Br)cc3[nH]2)c2oc3ccccc3c2n1	0.2	8.7	-3.7	21.6	15.1
Fc1ccc2nc(C3CCN(Cc4nc(CC5CC5)no4)CC3)[nH]c2c1	-1.8	.	.	11.9	-6.2
Cc1csc(NC(=S)NC(=O)c2ccccc2)n1	23.8	-2.8	?	-44.2	108.9*
O=C(CSCc1nc2ccccc2[nH]1)Nc1ccc2ccccc2c1	.	-6.5	1.9	70.6*	6.4
CCNC(=O)[C@@H]1[C@@H](CO)[C@@H]2Cn3c(ccc(-c4cccnc4)c3=O)[C@@H]2N1Cc1ccc2c(c1)OCO2	.	5.6[16.7 µM]	-1.0	.	.
O=C(Nc1cccc(Cl)c1)Nc1ccc2nccnc2c1	-1.1	.	96.9*	-51.6	111.6*
CC=Cc1ccc2n(c1=O)C[C@H]1[C@H](CO)[C@@H](C(=O)N[C@@H](C)c3ccccc3)[C@@H]2N1Cc1cccnc1 (mixture of isomers)	.	3.4[16.7 µM]	-1.2	.	.

From PubChem
